“And” between values parts separate entries of the source, which are not always exact repeats. Equal values may be shown once. The campaign covered roughly 5,500 compounds. About 2,000 (36%) were called active. Roughly 18% stayed inconclusive and do not appear here. No stated cut-off is given here; in the data, active means normalized growth mostly below about 0.91 (no sharp cut-off); inconclusive means no clear call, values can overlap the other calls; inactive means mostly above about 0.92. Some of the results follow.
Experiment: chemical genetic growth profiling, strain panel (AID 1159580);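 further: tested at 20 µM; growth read once vehicle control cultures reached saturation at 30 °C; 1 = growth at the plate median or of vehicle wells; lower values mean less growth of the strain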
Settings: S. cerevisiae deletion strains, growth OD

Measured: normalized growth

CN[C@@H]1[C@H](OC2[C@H](O[C@H]3[C@H](O)[C@@H](O)[C@H](N=C(N)N)[C@@H](O)[C@@H]3N=C(N)N)O[C@@H](C)[C@]2(O)C=O)O[C@@H](CO)[C@H](O)[C@H]1O (stereo not given in full)
inactive: locus YAL013W, strain DEP1, active compounds read low 1 | locus YAL021C, strain ccr4, active compounds read low 1 | locus YAL026C, strain drs2, active compounds read low 0.993 | locus YAL030W, strain snc1, active compounds read low 1.01 | locus YBL061C, strain skt5, active compounds read low 1.01 | locus YBR009C, strain hhf1, active compounds read low 0.988 | locus YBR021W, strain FUR4, active compounds read low 1.02 | locus YBR023C, strain chs3, active compounds read low 1 | locus YBR171W, strain sec66, active compounds read low 1.01 | locus YBR229C, strain ROT2, active compounds read low 1.02 | locus YBR231C, strain swc5, active compounds read low 1.03 | locus YBR279W, strain paf1, active compounds read low 0.999 | locus YCL011C, strain gbp2, active compounds read low 0.992 | locus YCL016C, strain dcc1, active compounds read low 0.98 | locus YCL029C, strain bik1, active compounds read low 1.01 | locus YCL069W, strain vba3, active compounds read low 1.01 | locus YCR088W, strain abp1, active compounds read low 0.998 | locus YDL005C, strain med2, active compounds read low 1.01 | locus YDL035C, strain GPR1, active compounds read low 1.01 | locus YDL040C, strain nat1, active compounds read low 0.999 | locus YDL074C, strain BRE1, active compounds read low 1.01 | locus YDL101C, strain DUN1, active compounds read low 1.01 | locus YDL134C, strain PPH21, active compounds read low 1.01 | locus YDL185W, strain tfp1, active compounds read low 0.996 | locus YDL192W, strain arf1, active compounds read low 1.01 | locus YDR001C, strain nth1, active compounds read low 0.987 | locus YDR069C, strain doa4, active compounds read low 1.04 | locus YDR101C, strain arx1, active compounds read low 1.01 | locus YDR137W, strain rgp1, active compounds read low 1.03 | locus YDR159W, strain sac3, active compounds read low 0.978 | locus YDR162C, strain NBP2, active compounds read low 1 | locus YDR195W, strain ref2 1.04 | locus YDR297W, strain sur2, active compounds read low 1.02 | locus YDR318W, strain mcm21, active compounds read low 1.01 | locus YDR334W, strain swr1, active compounds read low 1.01 | locus YDR335W, strain msn5, active compounds read low 1.01 | locus YDR388W, active compounds read low 1.02 | locus YDR392W, strain spt3, active compounds read low 0.959 | locus YDR502C, strain sam2, active compounds read low 1.02 | locus YEL003W, strain gim4, active compounds read low 1.01 | locus YEL037C, strain rad23, active compounds read low 1 | locus YEL061C, strain CIN8 (second series), active compounds read low 1.01 | locus YEL061C, strain CIN8, active compounds read low 1.01 | locus YER015W, strain faa2, active compounds read low 1 | locus YER016W, strain bim1, active compounds read low 0.987 | locus YER110C, active compounds read low 1.03 | locus YER111C, strain swi4, active compounds read low 1 | locus YER155C, strain BEM2 (second series), active compounds read low 1.04 | locus YER155C, strain BEM2, active compounds read low 0.995 | locus YER167W, strain BCK2, active compounds read low 1.01 | locus YFR010W, strain ubp6, active compounds read low 1.03 | locus YGL078C, strain dbp3, active compounds read low 1 | locus YGL086W, strain mad1, active compounds read low 1.01 | locus YGL167C, strain pmr1, active compounds read low 1.02 | locus YGL173C, strain kem1, active compounds read low 1.03 | locus YGL227W, strain vid30, active compounds read low 0.998 | locus YGL240W, strain doc1, active compounds read low 1.05 | locus YGL248W, strain PDE1, active compounds read low 1.01 | locus YGL253W, strain hxk2, active compounds read low 0.977 | locus YGR135W, strain pre9, active compounds read low 1.01 | locus YGR229C, strain SMI1, active compounds read low 1 | locus YGR252W, strain gcn5, active compounds read low 1.01 | locus YHR013C, strain ard1, active compounds read low 1.01 | locus YHR027C, strain rpn1, active compounds read low 1 | locus YHR030C, strain SLT2, active compounds read low 1.01 and 0.961 | locus YHR079C, strain IRE1 (second series), active compounds read low 1.02 | locus YHR079C, strain IRE1, active compounds read low 0.991 | locus YHR094C, strain hxt1, active compounds read low 1.02 | locus YHR129C, strain ARP1, active compounds read low 1.01 | locus YHR142W, strain chs7, active compounds read low 1 | locus YHR200W, strain rpn10, active compounds read low 1.02 | locus YIL066C, strain RNR3, active compounds read low 1.02 | locus YIL073C, strain SPO22, active compounds read low 1.05 | locus YIL125W, strain kgd1, active compounds read low 1.01 | locus YIR030C, strain dcg1, active compounds read low 1.01 | locus YJL092W, strain hpr5, active compounds read low 1.01 | locus YJL095W, strain BCK1 (second series), active compounds read low 1.01 | locus YJL095W, strain BCK1, active compounds read low 1.01 and 0.996 | locus YJL115W, strain asf1, active compounds read low 1.01 | locus YJL129C, strain trk1, active compounds read low 1.02 | locus YJL134W, strain LCB3, active compounds read low 1 | locus YJL154C, strain vps35, active compounds read low 1 | locus YJL164C, strain tpk1, active compounds read low 0.983 | locus YJL166W, strain qcr8, active compounds read low 1.02 | locus YJL168C, strain set2, active compounds read low 1.01 | locus YJL187C, strain SWE1 (second series), active compounds read low 1.02 | locus YJL187C, strain SWE1, active compounds read low 1.01 | locus YJR043C, strain POL32, active compounds read low 1.01 | locus YJR066W, strain TOR1, active compounds read low 0.978 | locus YJR075W, strain HOC1, active compounds read low 1.01
